In PubChem BioAssay (NCI):
Where “and” joins values, the source holds several entries; their conditions need not be identical. Equal values may be shown once. Compounds without any hit were thinned out: in the full panel of roughly 83,000, 20% have a hit.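 Interpretation: 100, growth as untreated; towards 0, rising growth inhibition; 0, no net growth; 0 to -100, cell death. Compounds scoring below 10 were considered active.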 Calls of active or inactive are those of the source.

Assays:
Experiment in all cases: NCI-60 one-dose screen, 48 h (100 = growth as untreated, 0 = no growth, -100 = all killed)
Conditions in all cases: 10 µM unless noted
[1] = system: DU-145 prostate
[2] = system: K-562 leukemia
[3] = system: MALME-3M melanoma
[4] = system: MDA-MB-231 breast
[5] = system: RXF 393 renal
[6] = system: SF-268 CNS
[7] = system: SF-295 CNS
[8] = system: SF-539 CNS
[9] = system: UACC-257 melanoma
[10] = system: M14 melanoma
[11] = system: HCT-15 colon
[12] = system: HT29 colon
[13] = system: SNB-75 CNS
[14] = system: SNB-19 CNS
[15] = system: U251 CNS
[16] = system: PC-3 prostate
[17] = system: SK-MEL-5 melanoma
[18] = system: UACC-62 melanoma
[19] = system: LOX IMVI melanoma
[20] = system: SK-MEL-28 melanoma

SMILES	growth [1]	growth [2]	growth [3]	growth [4]	growth [5]	growth [6]	growth [7]	growth [8]	growth [9]	growth [10]	growth [11]	growth [12]	growth [13]	growth [14]	growth [15]	growth [16]	growth [17]	growth [18]	growth [19]	growth [20]
CCOC(=O)c1c(NCC(=O)Nc2cccc([N+](=O)[O-])c2)sc(C(C)=O)c1C	-13.9% (active)	8.15% (active)	-21.8% (active)	10.3% (inactive)	-86.5% (active)	-17.6% (active)	-11.7% (active)	-28.8% (active)	-11.9% (active)	-81.7% (active)	-6.35% (active)	-35.3% (active)	-0.605% (active)	9.51% (active)	-13.2% (active)	-14.5% (active)	-82.9% (active)	-19.6% (active)	-38.1% (active)	2.62% (active)
O=C(Nc1ccc(N2CCOCC2)cc1)Nc1ccc2c(ccn2C(=O)c2cccc(F)c2)c1	60.2% (inactive)	77.3% (inactive)	49.4% (inactive)	60.1% (inactive)	-0.178% (active)	65.2% (inactive)	32.5% (inactive)	28.3% (inactive)	61.2% (inactive)	51.3% (inactive)	78.6% (inactive)	76% (inactive)	12.3% (inactive)	46.9% (inactive)	41.5% (inactive)	49.3% (inactive)	69.4% (inactive)	42.3% (inactive)	23% (inactive)	59.2% (inactive)
CC(C)(O)c1cncc(-c2ccc3ncc(C#N)c(N4CCc5cc(F)c(Cl)cc54)c3c2)c1	11.7% (inactive)	29.6% (inactive)	-12.8% (active)	20.4% (inactive)	-34.1% (active)	21.5% (inactive)	-10.9% (active)	-15% (active)	11% (inactive)	10.3% (inactive)	9.91% (active)	9.96% (active)	-12.6% (active)	11.2% (inactive)	20.1% (inactive)	11.9% (inactive)	-22.4% (active)	-7.62% (active)	5.41% (active)	9.63% (active)
C=CCSC1=NC2C(N(CC)C(=O)N2CC)N1/N=C/C=C/c1ccccc1OC (stereo not given)	92.2% (inactive)	28% (inactive)	72.2% (inactive)	82.5% (inactive)	79.3% (inactive)	89.2% (inactive)	58.5% (inactive)	78.1% (inactive)	83% (inactive)	72.6% (inactive)	50.8% (inactive)	70.3% (inactive)	70.7% (inactive)	79.9% (inactive)	74.2% (inactive)	62.4% (inactive)	65.5% (inactive)	54.6% (inactive)	68.9% (inactive)	84.3% (inactive)
COC(=O)c1cccc(NC2=C(Cl)C(=O)c3nc(C)ccc3C2=O)c1	105% (inactive)	6.34% (active)	87.5% (inactive)	62.6% (inactive)	59.7% (inactive)	99.5% (inactive)	107% (inactive)	111% (inactive)	62% (inactive)	98.3% (inactive)	51.6% (inactive)	110% (inactive)	119% (inactive)	92.2% (inactive)	106% (inactive)	85.4% (inactive)	97.9% (inactive)	95.4% (inactive)	10.2% (inactive)	93.6% (inactive)
N#Cc1cnc2ccc(-c3cnc4n[nH]nc4c3)cc2c1N1CCc2cc(F)c(Cl)cc21	14.6% (inactive)	28.1% (inactive)	1.37% (active)	21.2% (inactive)	-22.2% (active)	16.7% (inactive)	2.19% (active)	2.37% (active)	23.9% (inactive)	21.2% (inactive)	12.3% (inactive)	28.1% (inactive)	-0.117% (active)	16.4% (inactive)	21.1% (inactive)	20.4% (inactive)	-45% (active)	2.13% (active)	10.1% (inactive)	13.4% (inactive)
Cn1ncc2c(C(=O)c3ccc(F)cc3)nc(C(C)(C)C)nc21	102% (inactive)	104% (inactive)	89.7% (inactive)	102% (inactive)	94.1% (inactive)	97.3% (inactive)	99.6% (inactive)	97.1% (inactive)	94.3% (inactive)	100% (inactive)	97.7% (inactive)	104% (inactive)	89.6% (inactive)	95.4% (inactive)	98.6% (inactive)	92.5% (inactive)	100% (inactive)	98% (inactive)	95.7% (inactive)	98% (inactive)
CCc1cc(OC(=O)N2CCN(CCC(C)(COC(C)(C)C)COC(C)(C)C)CC2)ccc1Nc1cc(-c2ccc(-n3cccn3)cc2)[nH]n1	84% (inactive)	52.1% (inactive)	89.7% (inactive)	83.5% (inactive)	41% (inactive)	73.8% (inactive)	85.1% (inactive)	88.8% (inactive)	92.9% (inactive)	97.6% (inactive)	65.9% (inactive)	47.3% (inactive)	48.7% (inactive)	86.2% (inactive)	74.9% (inactive)	53.9% (inactive)	90.8% (inactive)	85.8% (inactive)	104% (inactive)	96.6% (inactive)
CN(C)CC(=O)Nc1nc(-c2cccc(NS(=O)(=O)c3cccc4c(N(C)C)cccc34)c2)cs1	103% (inactive)	65.1% (inactive)	85.2% (inactive)	83.8% (inactive)	88.5% (inactive)	96.4% (inactive)	70.4% (inactive)	93.3% (inactive)	86% (inactive)	100% (inactive)	75.8% (inactive)	94.3% (inactive)	95.6% (inactive)	88.8% (inactive)	83.4% (inactive)	72% (inactive)	63.4% (inactive)	72.5% (inactive)	95.3% (inactive)	104% (inactive)
C/C=C/CC(C)C(O)[C@H](NC(=O)[C@@H]1CCCN1C(=O)[C@](C)(CC)NC(=O)CCCCCCCCC)C(=O)N[C@@](C)(CC)C(=O)N[C@@H](CCC(N)=O)C(=O)N[C@H](CCC(N)=O)C(=O)NC(C)(C)C(=O)NC(C)(C)C(=O)N[C@@H](CCC(N)=O)C(=O)N[C@H](CC(C)C)C(=O)N[C@H](CO)CC(C)C (stereo not given in full)	-21.7% (active) and -48.7% (active)	14.5% (inactive) and 10.4% (inactive)	29.9% (inactive) and -95.9% (active)	63.4% (inactive) and -96% (active)	0.95% (active) and -63% (active)	20.8% (inactive) and -63.8% (active)	11.3% (inactive) and -81.6% (active)	39.5% (inactive) and -100% (active)	21.1% (inactive) and -71.1% (active)	54.7% (inactive) and -71.4% (active)	76.9% (inactive) and -9.08% (active)	89.8% (inactive) and -25% (active)	13.1% (inactive) and -93.4% (active)	65.8% (inactive) and -98.1% (active)	61.2% (inactive) and -77.9% (active)	69.8% (inactive) and -63.6% (active)	7.02% (active) and -81.2% (active)	73.8% (inactive) and -86.4% (active)	40.1% (inactive) and -86.6% (active)	-42.7% (active) and -100% (active)
O=c1c2ccccc2cc2n1CCN=C2c1ccccc1	102% (inactive)	103% (inactive)	102% (inactive)	96.2% (inactive)	96.2% (inactive)	97.2% (inactive)	103% (inactive)	98.6% (inactive)	110% (inactive)	103% (inactive)	96.6% (inactive)	104% (inactive)	94.9% (inactive)	94.8% (inactive)	97% (inactive)	96.5% (inactive)	99.5% (inactive)	96% (inactive)	101% (inactive)	112% (inactive)
N#Cc1c(-c2ccc(Br)cc2)cc(-c2c[nH]c3ccccc23)nc1N	70% (inactive)	18.6% (inactive)	73.9% (inactive)	46% (inactive)	25.9% (inactive)	56.9% (inactive)	52.4% (inactive)	43% (inactive)	94.4% (inactive)	44.6% (inactive)	16.8% (inactive)	27.4% (inactive)	37.9% (inactive)	66.1% (inactive)	52.6% (inactive)	55.2% (inactive)	58.9% (inactive)	64.9% (inactive)	28.7% (inactive)	59.3% (inactive)
O=S(=O)(NCCCNc1nccc(-c2[nH]c(-c3ccccc3)nc2-c2ccc(F)c(O)c2)n1)c1ccc(C(F)(F)F)cc1	79.9% (inactive)	9.88% (active)	-5.99% (active)	67.1% (inactive)	24.5% (inactive)	54% (inactive)	31.3% (inactive)	31.1% (inactive)	24.6% (inactive)	3.88% (active)	38.1% (inactive)	94.9% (inactive)	-0.845% (active)	43.2% (inactive)	33.5% (inactive)	40.8% (inactive)	-0.786% (active)	2.32% (active)	46.3% (inactive)	30.1% (inactive)
COC(=O)c1cccc(NC2=CC(=O)C(C)=C(C)C2=O)c1	108% (inactive)	69.3% (inactive)	97.9% (inactive)	76.4% (inactive)	94.2% (inactive)	97.3% (inactive)	115% (inactive)	97.2% (inactive)	86.9% (inactive)	108% (inactive)	93.8% (inactive)	110% (inactive)	93.4% (inactive)	96.2% (inactive)	94.7% (inactive)	79.7% (inactive)	96.3% (inactive)	96.2% (inactive)	61% (inactive)	111% (inactive)
